Compound activity from PubChem BioAssay.
This is a sample that favours compounds with a hit; in the whole collection about 8% have one here.
FMDV antiviral: blocks foot and mouth disease virus; FMDV antiviral cell-based qHTS; Potency, µM (top dose mostly 57.9 µM), usual class: inhibitors; hit rate 1.2% among 410,000; calls by dose curve; tested in HEK293T cells; also: read-out not given here; nearly all actives have a fitted effect of over 45% in size
SARS PLP yeast: SARS-CoV PLP inhibition in yeast. S. cerevisiae expressing SARS-CoV PLpro, growth rescue. Potency, µM (titrated, usually from 32.9 µM), hits mostly activators. hit rate 0.19% among 330,000. AID 485353; calls by dose curve; also: nearly all actives have a fitted effect of over 55% in size
MARV entry inh: inhibitors of Marburg virus binding or cell entry; Marburg virus pseudotyped entry inhibition, cell reporter; Potency, µM (titrated, usually from 37.8 µM), hits mostly inhibitors; hit rate 1.8% among 300,000; AID 540276; calls by dose curve; tested in HEK293 cells
HCMV antiviral: blocks human cytomegalovirus replication. AID 1259415. activity change, negative = inhibition, % at 57.5 µM. hit rate 4.5% among 410,000. HFF cells, HCMV-luciferase reporter, 72 h; hits give low values; in the data active = activity change below about -60%; inconclusive = no clear call, values can overlap the other calls; inactive = above about -39%
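Inhibition of viral replication was scored as loss of reporter luminescence in HFFs infected with HCMV-luciferase (MOI 1 PFU/cell) for 72 h; compounds tested at 2 doses, normalized to buffer and Salinomycin controls.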
Lassa entry inh: Lassa virus entry inhibition; Potency, µM (top dose mostly 37.9 µM), actives largely listed as inhibitors; AID 540256; Lassa virus pseudotype entry inhibition, cell reporter; hit rate 1.2% among 300,000; calls by dose curve; tested in HEK293 cells; also: nearly all actives have a fitted effect of over 50% in size
HCV inhibitor: HCV inhibition; AID 651820; Huh7.5.1 HCVcc-Cre infection, luciferase reporter, 44 h; hit rate 3.4% among 340,000; Potency, µM (series often up to 41.8 µM), hits mostly inhibitors; active = well fitted inhibition curve with a large enough effect; inconclusive = small, poorly fitted or top-dose-only effect, or another doubt; inactive = no such curve, though single readings can be large or run the other way
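A cell-based infection assay in which seeded cells (1,000 per well) receive test compound after 4 h, are inoculated with HCVcc-Cre at approximately 0.5 moi, and are incubated 44 h before luminescence detection.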
Numbers stand for hits; - = inactive; ? = inconclusive; . = no result given; ! = not active in a repeat.

SMILES	FMDV antiviral	SARS PLP yeast	MARV entry inh	HCMV antiviral	Lassa entry inh	HCV inhibitor
CC[C@]12c3[nH]c4ccccc4c3CCN1C(=O)C(CC(=O)NCc1ccco1)C[C@@H]2C(=O)N1CCN(C(=O)C2CC2)CC1 (stereo not given in full)	-	-	.	-	.	0.79µM
COc1ccc(C)cc1NC(=O)CSc1nc2ccccc2nc1N1CC(C)OC(C)C1 (stereo not given)	?	-	.	-	.	-
COc1ccc(OC)c(CNC(=O)CN(c2ccc(C)cc2)S(=O)(=O)N(C)C)c1	-	.	?	-	-	.
Nc1ncnc2c1ncn2C1C=C(CO)C(O)C1O (stereo not given)	-	.	?	.	0.25µM	?
O=C(Nc1cccc(C(F)(F)F)c1)c1cccnc1NCCO	-	-	-	-	-	-
O=C(NCCc1ccccc1)c1ccc2nccnc2c1	-	-	1.26µM	-	2.82µM	-
CCCNC(=O)c1cc(-c2ccc(OC)cc2)on1	-	-	10.3µM	-	?	-
COC(=O)/C=C/c1oc2ccccc2c1C	-	-	?	-	-	-
COc1ccc2c(c1)c(CC(=O)Nc1nnc(C3CC3)s1)c(C)n2C(=O)c1ccc(Cl)cc1	-	-	3.2µM	-76	?	-
O=c1c2ccccc2sc2c(CO)ccc(NCCN3CCCCC3)c12	?	.	?	-97.9	?	?
CSC[C@H]1CN(Cc2ccccc2)C(=O)[C@H]1CC(=O)Nc1ccccc1	.	.	.	.	-	.
N#C/C(=C(\O)Cc1ccccc1)c1nc2ccccc2[nH]1	-	-	-	-	-	-
Cc1cc(N2CCN(c3ccc(F)cc3)CC2)nc(-c2ccccc2)n1	-	-	-	?	-	10µM
COc1ccc(N2CCN(C(=O)CN3c4cccc5cccc(c45)S3(=O)=O)CC2)cc1	?	-	.	-	.	?
O=C(N/N=C/c1cn(-c2ccccc2)nc1-c1cc2ccccc2o1)c1c[nH]c2ccccc12	-	-	?	-	?	11µM
Cc1ccc(OCCOc2ccc(Br)cc2)c([N+](=O)[O-])n1	-	-	-	-	?	?
Clc1ccc(CSc2nc3ccncc3[nH]2)cc1	-	-	.	-	.	-
COc1cccc(CN2CCC(C(=O)N3CCN(c4ccccc4F)CC3)CC2)c1	-	-	-	-	-	-
CC(=O)O[C@]1(C)CC[C@]23CC1C(C)(C)C2CC[C@@H]3C (stereo not given in full)	-	.	.	.	.	.
Cc1cc2nc(-c3ccc(SCc4ccc(C#N)cc4)nc3)[nH]c2cc1C	?	-	-	?	?	11.2µM
S=C(Nc1ccccc1)Nc1ccccn1	-	.	.	-	.	.
COc1cc(=O)n2c(c1C(=O)NCc1ccc3c(c1)OCO3)CCN(C(=O)c1ccccc1F)CC2	-	.	.	.	.	.
CC1(C(=O)NS(=O)(=O)c2cccc(C#N)c2)CCN1C(=O)Cc1ccc(Cl)cc1Cl (stereo not given)	-	.	.	-	.	.
O=C(CNC(=O)c1ccc(Br)cc1)N/N=C/c1ccc[nH]1	-	-	?	-	?	2.5µM
CCNc1ncc2nc(-c3ccc(F)cc3)c(=O)n(CCOC)c2n1	-	.	.	.	.	.
SMILES	FMDV antiviral	SARS PLP yeast	MARV entry inh	HCMV antiviral	Lassa entry inh	HCV inhibitor
COc1ccc2nc(NC(=O)Nc3ccccc3OC)sc2c1	-	-	?	-	?	?
Cc1ccc(CC(=O)Nc2nccs2)cc1C	-	-	-	-94	-	-
Cc1ccc(CNC(=O)O[C@H]2CC[C@@]34CCCN3C(=O)CCC[C@H]4[C@H]2Cc2ccccc2)cc1	.	.	.	-	.	.
CCN1CCCC1CN(Cc1cc2ccc(C)c(C)c2[nH]c1=O)C(=O)Nc1ccccc1OC (stereo not given)	-	-	18µM	-	-	?
COc1ccc(Cn2nnnc2C(C(C)C)N2CCN(c3ccccc3OC)CC2)cc1 (stereo not given)	25µM	-	?	-	?	?
N#C/C(=C(/O)CCl)c1nc2ccccc2[nH]1	35.5µM	-	?	-70.0	?	?
O=C(NC1CC(=O)N(c2ccc(F)cc2)C1)c1ccc2c(c1)OCO2 (stereo not given)	-	.	.	-	-	.
Cc1nn(Cc2ccc(Cl)cc2)c(C)c1NC(=O)CCCn1nc(C)c([N+](=O)[O-])c1C	-	-	13µM	-	?	-
O=C(Nc1cc(Cl)cc2c1-c1ccc(Cl)cc1C2O)C(Cl)Cl (stereo not given)	-	.	?	-	13µM	11µM
